Assay outcomes (PubChem)
HCV inh – inhibitors of hepatitis C virus infection; AID 651820; Huh7.5.1 HCVcc-Cre infection, luciferase reporter, 44 h; Potency, µM (highest dose often 41.8 µM), without a hit: at the highest dose activity change, negative = inhibition, most hits filed as inhibitors; actives 3.4% (n = 340,000); further: potency means the concentration at half of the fitted maximal effect
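Infectious HCVcc-Cre (~0.5 moi) was added to cells just after compound, with cells seeded 4 h earlier at 1,000 per well. Luciferase activity after 44 h culture reported infection; substrate was incubated 15 min at room temperature before reading.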
HCMV inh – human cytomegalovirus inhibition; HFF cells, HCMV-luciferase reporter, 72 h; stronger effect = lower value; activity change, negative = inhibition, % at 57.5 µM; actives 4.5% (n = 410,000); in the data active means activity change below about -60%; inconclusive means no clear call, values can overlap the other calls; inactive means above about -39%
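Inhibition of viral replication was scored as loss of reporter luminescence in HFFs infected with HCMV-luciferase (MOI 1 PFU/cell) for 72 h; compounds tested at 2 doses, normalized to buffer and Salinomycin controls.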
Sm TGR block – blocks Schistosoma mansoni thioredoxin glutathione reductase; Q962Y6; AID 485364; purified TGR, DTNB reduction, TNB absorbance 405 nm; Potency, µM (top dose mostly 114 µM), without a hit: at the highest dose activity change, negative = inhibition, most hits filed as inhibitors; actives 3% (n = 360,000); further: potency means the concentration at half of the fitted maximal effect; nearly all actives have a fitted effect of over 60% in size
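First, TGR (20 nM dispensed) and NADPH were mixed with compound. Second, a 15 min room-temperature incubation followed. Third, further NADPH and then DTNB were added to start the reaction. Finally, TNB absorbance was monitored kinetically.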
FMDV inh – foot and mouth disease virus antiviral activity; FMDV antiviral cell-based qHTS; Potency, µM (top dose mostly 57.9 µM), for inactives: top-dose activity change, negative = inhibition, hits mostly inhibitors; actives 1.2% (n = 410,000); AID 1159524; calls by dose curve; tested in HEK293T cells; further: read-out not given here; potency means the concentration at half of the fitted maximal effect; nearly all actives have a fitted effect of over 45% in size
VACV mCherry inh – vaccinia inhibition (mCherry reporter). Vaccinia virus mCherry reporter infection, fluorescence. Potency, µM (top dose mostly 36.5 µM), without a hit: at the highest dose activity change, negative = inhibition, hits mostly inhibitors. actives 0.63% (n = 310,000). AID 720579; calls by dose curve; tested in A549 cells; further: potency means the concentration at half of the fitted maximal effect; nearly all actives have a fitted effect of over 35% in size
Vaccinia Venus – inhibitors of vaccinia virus (Venus reporter). actives 0.46% (n = 330,000). Potency, µM (series often up to 36.5 µM), without a hit: at the top dose activity change, negative = inhibition, actives largely listed as inhibitors. Vaccinia virus Venus reporter expression, fluorescence; calls by dose curve; tested in A549 cells; further: potency means the concentration at half of the fitted maximal effect; nearly all actives have a fitted effect of over 30% in size
Active calls of the source: *; [ ] = remark or other dose. Sampled rows, rich in hits. Any-hit rate of the full collection: about 9.3%. Unless noted, the call rests on the fitted dose curve; in most records, active means well fitted curve in the direction sought with a large enough effect; inconclusive means small, poorly fitted or top-dose-only effect, or another doubt; inactive means no such curve, though single readings can be large; an effect the other way counts as inactive or inconclusive. On the % scale 0 is the no-effect control and ±100 the full control effect.

COc1ccc(Nc2cc(C)c3cc(NC(=O)c4cc(OC)cc(OC)c4)ccc3n2)cc1 was read as HCMV inh -77.1*, Sm TGR block 1.5%, FMDV inh -4.8%, VACV mCherry inh -23.2% and Vaccinia Venus inconclusive.
COc1ccc(Cn2c(C)c(C)c(C#N)c2NC(=O)Nc2cccc(C)c2)cc1 was read as HCV inh -20.2%, HCMV inh -66.5*, Sm TGR block -26.1%, FMDV inh 12.8%, VACV mCherry inh inconclusive and Vaccinia Venus -20.4%.
CCOC(=O)C1CCN(CCC(=O)Nc2ccc(C)c(C)c2)CC1 was read as HCV inh -15.4%, HCMV inh -67.1*, Sm TGR block 9.1% and FMDV inh -6.8%.
CCN(CCCNC(=O)C1CCC(=O)N1C1CCCC1)c1cccc(C)c1 (stereo unspecified) was read as HCV inh -6.9%, HCMV inh 8.5, Sm TGR block 0.4%, FMDV inh 5.1% and Vaccinia Venus -16.7%.
Screening O=C(CCn1cnnn1)Nc1ccc(Cl)c(Cl)c1 returned HCV inh -6.9%, HCMV inh 9.6, FMDV inh -6.8%, VACV mCherry inh -3.9% and Vaccinia Venus -9.9%.
Screening COC(=O)c1cc(C(=O)N2CCN(c3cccc(Cl)c3)CC2)cc([N+](=O)[O-])c1 returned HCV inh -22.3%, HCMV inh -67.6*, Sm TGR block 3.8%, FMDV inh -23.8%, VACV mCherry inh inconclusive and Vaccinia Venus -23.2%.
CCN1C(=O)C(CC(=O)Nc2ccc(F)cc2)N(Cc2ccco2)C1=S (stereo unspecified) was read as HCV inh 4.9%, HCMV inh -5.6, Sm TGR block inconclusive, FMDV inh -10.3%, VACV mCherry inh inactive and Vaccinia Venus 5.2%.
`CC1=Nc2cc(C(=O)NC3CCC(C)CC3)ccc2Sc2c(C)ccc(C)c21` (stereo unspecified) gave Sm TGR block 5.2%, FMDV inh 33.1%, VACV mCherry inh inconclusive and Vaccinia Venus -28.5%.
Screening CCn1ncc(CN2CCCC(C(=O)c3cccc(OC(C)C)c3)C2)c1C (stereo unspecified) returned HCV inh inconclusive, HCMV inh -2.9, Sm TGR block -8.6% and FMDV inh -18.9%.
`CC1=NNC(=O)/C1=C\c1cn(-c2ccccc2)nc1-c1ccccc1` gave HCV inh 11.2µM*, HCMV inh -100.0*, FMDV inh 8.91µM*, VACV mCherry inh 10µM* and Vaccinia Venus 10µM*.
For COc1ccc(N2CCN(Cc3nc4sc(C)c(C)c4c(=O)[nH]3)CC2)cc1 the results were HCV inh 10.1%, HCMV inh 97.6, Sm TGR block 0.8%, FMDV inh -1.6%, VACV mCherry inh inactive and Vaccinia Venus -1.4%.
`O=c1c2cc(NC(=S)NCCCN3CCC(Cc4ccccc4)CC3)ccc2nc2n1CCCCC2` gave HCV inh inconclusive, HCMV inh -96.2*, Sm TGR block inconclusive, FMDV inh -20.8%, VACV mCherry inh -20.9% and Vaccinia Venus inconclusive.
`Cc1cc(C)c(NC(=O)CSc2nc3ncc(Cl)cc3[nH]2)c(C)c1` gave HCV inh -8.3%, HCMV inh 20.5, Sm TGR block -16.9%, FMDV inh -18.4%, VACV mCherry inh inactive[7.34 µM] and Vaccinia Venus -1.4%[7.34 µM].
Screening C/C=C/c1ccc(OCCCCN(C)Cc2ccccc2)c(OC)c1 returned HCV inh 11.2µM*, HCMV inh -8.0, Sm TGR block -15.1% and FMDV inh -24.2%.
Screening CC(C)c1ccc(NC2(C#N)C(=O)Nc3ccccc32)cc1 (stereo unspecified) returned HCV inh 8.7%, HCMV inh -71.7*, Sm TGR block 31.3%, FMDV inh 1.0% and Vaccinia Venus 9.4%.
COc1ccc(-c2[nH]ncc2CN2CCN(C3CCCCC3)C(=O)C2)cc1F was read as HCV inh -21.4%, HCMV inh -39.7, Sm TGR block -16.7%, FMDV inh -12.9%, VACV mCherry inh 0.0% and Vaccinia Venus -12.0%.
`O=C(Oc1ccc2ccccc2c1)c1ccco1` gave HCV inh 13.2%, HCMV inh 35.6, Sm TGR block 6.9% and FMDV inh 22.9%.
Screening C[n+]1ccccc1/C=C/c1ccc([N+](=O)[O-])cc1 returned HCV inh 10µM*, HCMV inh -34.7, Sm TGR block -27.3%, FMDV inh -2.5%, VACV mCherry inh inconclusive and Vaccinia Venus -28.2%.
For COc1ccc(C(=O)Nc2cccc(/C=C(\CCC(=O)O)c3nc4ccccc4s3)c2)cc1 the results were HCV inh -3.9%, HCMV inh 59.0, Sm TGR block -5.2%, FMDV inh 5.0%, VACV mCherry inh -4.0% and Vaccinia Venus 0.9%.
FC(F)Sc1ccc(NC(=S)NCc2ccccc2)cc1 was read as HCV inh inconclusive, HCMV inh -88.2*, Sm TGR block 4.1%, FMDV inh 50.1%, VACV mCherry inh -1.3% and Vaccinia Venus inconclusive.
CCCCNc1nc(NC)nc(Cl)c1SC was read as HCV inh -0.8%, HCMV inh -35.3, Sm TGR block 12.2%, FMDV inh -3.1%, VACV mCherry inh -12.5% and Vaccinia Venus -16.5%.
CCCN(C(=O)Cn1nc(Cc2ccncc2)c2ccccc2c1=O)c1ccccc1C was read as HCMV inh -61.8*, Sm TGR block -11.8%, FMDV inh 2.2%, VACV mCherry inh -11.2% and Vaccinia Venus -3.7%.
Screening [O-]/C(=C(\C(=S)Nc1ccccc1F)[n+]1ccccc1)c1ccc(-c2ccccc2)cc1 returned HCV inh 24.7%, HCMV inh 64.2, Sm TGR block -4.6%, FMDV inh 34.0%, VACV mCherry inh inactive and Vaccinia Venus -14.1%.
Screening Cc1nc(Nc2cnc(/C=C/c3cc(C(=O)Nc4cccc(C(F)(F)F)c4)ccc3C)cn2)cc(N2CCNCC2)n1 returned HCV inh -8.6%[8.37 µM], Sm TGR block 0.5%, FMDV inh -36.2%, VACV mCherry inh inconclusive and Vaccinia Venus 10µM*.
Screening Cc1cccc(NC(=O)c2cc3c(n(-c4ccccc4)c2=O)CCCC3=O)n1 returned HCV inh 1.3%, HCMV inh 49.5, Sm TGR block 31.6µM*, FMDV inh -8.9% and Vaccinia Venus 5.0%.
Screening O=C(O)c1cccc(CN2C(=O)SC(Nc3ccccc3)C2=O)c1 (stereo unspecified) returned HCV inh 18.8%, HCMV inh 63.0, Sm TGR block 0.0%, FMDV inh 14.6%, VACV mCherry inh -12.9% and Vaccinia Venus -6.5%.
